40 sequences from the supplement of paper PMC6555819 can be followed below.

One experiment has as its system PPARg:RXRa (NR concentration 180 nM, RXRa partner concentration 90 nM). As to the kind of experiment: PBM binding z-score (relative to random genomic background probes); higher = stronger binding; sequences stand for … in GC…GCGATTGACAGCGTAGAATGAAGG
The method, boiled down: (§1)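 Scanned fluorescence from custom Agilent 4×180K protein-binding microarrays was regression-normalized. Binding z-scores use random background probes as reference. Ligand-free nuclear receptor dimers were incubated on the arrays for 1 h and detected with antibodies against each partner (one per run).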
TAGCCTAGGTCATTGGGCCACTATAGTACGCATC had a PBM binding z-score of 4.65.

Turning to TAGCCTAGGACATTGGGCCAGTATAGTACGCATC, the PBM binding z-score came out at 0.608.

Consider ATCTCTAGGTAAGACTCGGTTCAGTGAAGAACGC, for which the PBM binding z-score was -0.0197.

Sequence ACTAGCAGGCCAAGGGTCTCTCAAGATTAGTCCG returned a PBM binding z-score of 2.49.

On to CCTAGCAGGCCAGGGTCACTCTAGCATTTCGCTT, for which the PBM binding z-score came to 0.377.

For the sequence GCTTGTTGGTCAGTAAAAGGTCACACACCGGTCG, the PBM binding z-score was 3.2.

TCATATAGGTAAACAGGTGAAAGTGCGTAAGTTA: the PBM binding z-score was 4.88.

ATCTCTAGGCAAAGTTCAGTGAAAGATCGATAGA yielded a PBM binding z-score of 2.49.

Regarding ATCTCTAGTTAAAGTTCAGTGAAAGATCGATAGA, the PBM binding z-score amounted to 1.74.

For CCGACTGGGGCAAAGGTTACTATACTCAGTACGA, the PBM binding z-score came to 10.7.

With TCTTGCAGATCAAGCAGGTTAAGAAAGCCTGAGT, the PBM binding z-score was -0.508.

On to CGTACTGGGCCATTCAGAGGTCATTGATCATATG, for which the PBM binding z-score was 2.45.

The sequence CGACAAAGTTCAACTAAGGTAACGTAAAGCACGC yielded a PBM binding z-score of 4.38.

On to TCGGCTAGGTCAACGATGGTCAGCTAATCTGCTA, for which the PBM binding z-score is 1.75.

Consider AGAATGAGGTGACCAAAGATCAGGGAAACGCTTG, for which the PBM binding z-score was determined as 2.48.

Sequence GCGACTGGGGCAAAGCAGGTTACGATAAGGTTGG gave a PBM binding z-score of 1.32.

As for TCAAATAGGTAATACAGGTGAAAGTCGGCATCTA, the PBM binding z-score is 1.14.

Turning to GTAACGAGGGCATTCGAGTTGATAGCATGGCGAT, the PBM binding z-score is 1.12.

As to CCTATTTGTTGACCATAAGGGCAACCGAAGCTCG, the PBM binding z-score is 0.437.

The sequence CCGGCTAGGTCATGGTCAGCTAATCTACAGTATG displayed a PBM binding z-score of 1.86.

On to CCAGACAGGTGAAAGGGAACTCAGTCTGGTACGC, for which the PBM binding z-score was 2.51.

In turn, CGAACTAGGTCATCCAGGGCAGTGAATACATTGA gave a PBM binding z-score of 7.91.

The sequence CCGAGAAGGTTATGGGGCATTCAGGCAACGGTGA displayed a PBM binding z-score of 1.15.

As to TAGCCTAGGTCATTCAGGGGCCAGTATAGAAAGC, the PBM binding z-score worked out at 1.97.

As to CCGAGTAGGTTATGGGGCATGCAGGCAACGGTGA, the PBM binding z-score was 3.81.

Regarding GGAACGAGGGCAAGATGATAGCAGAGTTTGATGG, the PBM binding z-score came to 1.39.

Consider CGAACTAGGTCAGAACAGGACAGTGGAGGATGAT, for which the PBM binding z-score worked out at 5.08.

Turning to TCATATCGGTAAAGGTGAAAGTCGAACGATATGA, the PBM binding z-score stood at 1.89.

With TCTAGCAGGCCAAAGGGTCACTCAAGAGGTACGG, the PBM binding z-score worked out at 3.36.

ATCGAAAGGTCGCGAGGTGAGTATACAGAAAGGC had a PBM binding z-score of 4.54.

In turn, CGTCCAAGGTCAAGGTCATTGAAAGAGACTCGAA yielded a PBM binding z-score of 6.59.

Regarding CGTCAAAGTTCAGCTAAGGTAACGTAAAGCACGC, the PBM binding z-score is 3.16.

CCGAGTAGTTTATGGGGCATTCAGGCAACGGTGA registered a PBM binding z-score of 0.147.

For CCAGACAGGTGCGAAGGTAACTCAGCCTCGATTA, the PBM binding z-score turned out to be 0.0695.

As to ACAGACAGGTGATGAAGGTAACTGAGGCTATCAT, the PBM binding z-score was determined as 0.558.

As to AGGCAAAGTTCATCTAGGTAACGTAAGATATGCT, the PBM binding z-score turned out to be 5.55.

Turning to AGAATGAGGTTATACGTTGATCAGGGAAGAAAGT, the PBM binding z-score is 2.03.

The sequence TCTTGTAGATCAGCAGGTTAATAAAGCTGGCCAA registered a PBM binding z-score of -0.26.

The sequence GTACCAGGGTGAATAGGTCGTTGATGAGTAGGCG registered a PBM binding z-score of 1.15.

CCGACAGGGGCAAAGGTTACCATACTCAGTACGA: the PBM binding z-score is 7.39.

A further experiment relates to PPARg:RXRa 270nM:90nM, anti-RXR (NR concentration 270 nM, RXRa partner concentration 90 nM). The description is as above. In a few lines: as §1
Sequence TAGCCTAGGTCATTGGGCCACTATAGTACGCATC registered a PBM binding z-score of 4.12.

For the sequence TAGCCTAGGACATTGGGCCAGTATAGTACGCATC, the PBM binding z-score was -0.283.

Regarding ATCTCTAGGTAAGACTCGGTTCAGTGAAGAACGC, the PBM binding z-score is 0.126.

ACTAGCAGGCCAAGGGTCTCTCAAGATTAGTCCG gave a PBM binding z-score of 4.52.

As to CCTAGCAGGCCAGGGTCACTCTAGCATTTCGCTT, the PBM binding z-score came to 1.19.

In the case of GCTTGTTGGTCAGTAAAAGGTCACACACCGGTCG, the PBM binding z-score was 4.25.

Sequence TCATATAGGTAAACAGGTGAAAGTGCGTAAGTTA returned a PBM binding z-score of 5.09.

ATCTCTAGGCAAAGTTCAGTGAAAGATCGATAGA displayed a PBM binding z-score of 3.78.

ATCTCTAGTTAAAGTTCAGTGAAAGATCGATAGA registered a PBM binding z-score of 3.2.

The sequence CCGACTGGGGCAAAGGTTACTATACTCAGTACGA yielded a PBM binding z-score of 8.89.

As for TCTTGCAGATCAAGCAGGTTAAGAAAGCCTGAGT, the PBM binding z-score worked out at 0.302.

For the sequence CGTACTGGGCCATTCAGAGGTCATTGATCATATG, the PBM binding z-score is 3.25.

CGACAAAGTTCAACTAAGGTAACGTAAAGCACGC: the PBM binding z-score was determined as 4.95.

In turn, TCGGCTAGGTCAACGATGGTCAGCTAATCTGCTA came in with a PBM binding z-score of 2.37.

Sequence AGAATGAGGTGACCAAAGATCAGGGAAACGCTTG yielded a PBM binding z-score of 2.2.

Regarding GCGACTGGGGCAAAGCAGGTTACGATAAGGTTGG, the PBM binding z-score was determined as 1.43.

In turn, TCAAATAGGTAATACAGGTGAAAGTCGGCATCTA displayed a PBM binding z-score of 2.72.

As to GTAACGAGGGCATTCGAGTTGATAGCATGGCGAT, the PBM binding z-score is 0.912.

Sequence CCTATTTGTTGACCATAAGGGCAACCGAAGCTCG gave a PBM binding z-score of 0.529.

CCGGCTAGGTCATGGTCAGCTAATCTACAGTATG showed a PBM binding z-score of 2.4.

CCAGACAGGTGAAAGGGAACTCAGTCTGGTACGC had a PBM binding z-score of 3.24.

Consider CGAACTAGGTCATCCAGGGCAGTGAATACATTGA, for which the PBM binding z-score was determined as 6.54.

Take CCGAGAAGGTTATGGGGCATTCAGGCAACGGTGA: the PBM binding z-score worked out at 1.75.

Sequence TAGCCTAGGTCATTCAGGGGCCAGTATAGAAAGC yielded a PBM binding z-score of 2.59.

Regarding CCGAGTAGGTTATGGGGCATGCAGGCAACGGTGA, the PBM binding z-score stood at 4.62.

Take GGAACGAGGGCAAGATGATAGCAGAGTTTGATGG: the PBM binding z-score was 0.84.

Take CGAACTAGGTCAGAACAGGACAGTGGAGGATGAT: the PBM binding z-score worked out at 4.33.

Regarding TCATATCGGTAAAGGTGAAAGTCGAACGATATGA, the PBM binding z-score was 3.12.

Take TCTAGCAGGCCAAAGGGTCACTCAAGAGGTACGG: the PBM binding z-score came out at 4.84.

On to ATCGAAAGGTCGCGAGGTGAGTATACAGAAAGGC, for which the PBM binding z-score came to 4.93.

CGTCCAAGGTCAAGGTCATTGAAAGAGACTCGAA came in with a PBM binding z-score of 6.7.

Sequence CGTCAAAGTTCAGCTAAGGTAACGTAAAGCACGC displayed a PBM binding z-score of 3.94.

As to CCGAGTAGTTTATGGGGCATTCAGGCAACGGTGA, the PBM binding z-score is 0.448.

CCAGACAGGTGCGAAGGTAACTCAGCCTCGATTA yielded a PBM binding z-score of -0.0964.

Consider ACAGACAGGTGATGAAGGTAACTGAGGCTATCAT, for which the PBM binding z-score was 0.0724.

AGGCAAAGTTCATCTAGGTAACGTAAGATATGCT: the PBM binding z-score worked out at 5.87.

Sequence AGAATGAGGTTATACGTTGATCAGGGAAGAAAGT gave a PBM binding z-score of 2.34.

TCTTGTAGATCAGCAGGTTAATAAAGCTGGCCAA had a PBM binding z-score of 1.38.

With GTACCAGGGTGAATAGGTCGTTGATGAGTAGGCG, the PBM binding z-score stood at 1.61.

The sequence CCGACAGGGGCAAAGGTTACCATACTCAGTACGA returned a PBM binding z-score of 7.14.
